Assay results as given in the supplement of paper PMC10849652.
About 7,900 targets were measured; listed, in parts, are those with a hit and a random draw of the rest. About 0.6% of all pairs of compound and target were hits.

The targets below were run with c1cn2cc(-c3ccc4cn[nH]c4c3)nc(Nc3ccc(N4CCOCC4)cc3)c2n1 [entospletinib] (assay: log2 fold change, soluble protein after heating vs DMSO (PISA); higher = thermal stabilisation; K562 cells, 10 uM, 30 min; active = over 0.2 and 3.5 SD of the protein, either way, in both replicates (recomputed)).
Outline: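 For each measurement, 10 μM compound was applied for 30 min to K562 cells at 2×10^6 cells/mL. Aliquots were heated for 3 min across 48°C-58°C, pooled, and extracted in PBS with 0.5% NP-40 at 4°C; the supernatant after 21,000xg for 90 min was soluble protein. This was quantified by TMTpro 16plex LC-MS/MS with channel sums equalised, and thermal stability was reported relative to control samples from duplicates, on a log2 fold-change scale.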

UniProt Q7L1V2, sequence (Q7L1V2 whole entry, looked up): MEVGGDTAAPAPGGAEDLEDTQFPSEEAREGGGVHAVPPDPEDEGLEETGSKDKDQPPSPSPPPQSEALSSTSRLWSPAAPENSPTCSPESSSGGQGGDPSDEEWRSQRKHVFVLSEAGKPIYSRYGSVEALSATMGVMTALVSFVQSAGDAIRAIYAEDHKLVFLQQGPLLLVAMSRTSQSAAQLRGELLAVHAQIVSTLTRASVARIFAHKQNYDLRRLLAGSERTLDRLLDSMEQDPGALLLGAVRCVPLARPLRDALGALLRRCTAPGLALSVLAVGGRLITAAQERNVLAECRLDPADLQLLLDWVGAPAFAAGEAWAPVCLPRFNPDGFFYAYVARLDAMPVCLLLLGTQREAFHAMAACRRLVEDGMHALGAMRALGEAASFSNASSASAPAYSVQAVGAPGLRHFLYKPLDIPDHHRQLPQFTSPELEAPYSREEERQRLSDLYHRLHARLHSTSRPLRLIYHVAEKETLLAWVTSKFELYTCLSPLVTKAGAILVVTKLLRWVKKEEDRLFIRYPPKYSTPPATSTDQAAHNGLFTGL
UniProt Q9BRA0, sequence (Q9BRA0 whole entry, looked up): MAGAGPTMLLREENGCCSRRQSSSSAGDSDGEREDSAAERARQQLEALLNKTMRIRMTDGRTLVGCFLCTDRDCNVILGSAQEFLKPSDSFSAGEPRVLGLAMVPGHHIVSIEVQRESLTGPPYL
UniProt O75251, sequence (O75251 whole entry, looked up): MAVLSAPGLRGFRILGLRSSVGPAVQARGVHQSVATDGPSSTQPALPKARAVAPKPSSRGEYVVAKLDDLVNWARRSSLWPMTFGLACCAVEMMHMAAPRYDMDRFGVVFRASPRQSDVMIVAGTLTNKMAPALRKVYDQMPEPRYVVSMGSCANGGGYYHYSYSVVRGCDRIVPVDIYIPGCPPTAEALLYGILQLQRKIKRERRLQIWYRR
UniProt Q96PU5, sequence (Q96PU5 whole entry, looked up): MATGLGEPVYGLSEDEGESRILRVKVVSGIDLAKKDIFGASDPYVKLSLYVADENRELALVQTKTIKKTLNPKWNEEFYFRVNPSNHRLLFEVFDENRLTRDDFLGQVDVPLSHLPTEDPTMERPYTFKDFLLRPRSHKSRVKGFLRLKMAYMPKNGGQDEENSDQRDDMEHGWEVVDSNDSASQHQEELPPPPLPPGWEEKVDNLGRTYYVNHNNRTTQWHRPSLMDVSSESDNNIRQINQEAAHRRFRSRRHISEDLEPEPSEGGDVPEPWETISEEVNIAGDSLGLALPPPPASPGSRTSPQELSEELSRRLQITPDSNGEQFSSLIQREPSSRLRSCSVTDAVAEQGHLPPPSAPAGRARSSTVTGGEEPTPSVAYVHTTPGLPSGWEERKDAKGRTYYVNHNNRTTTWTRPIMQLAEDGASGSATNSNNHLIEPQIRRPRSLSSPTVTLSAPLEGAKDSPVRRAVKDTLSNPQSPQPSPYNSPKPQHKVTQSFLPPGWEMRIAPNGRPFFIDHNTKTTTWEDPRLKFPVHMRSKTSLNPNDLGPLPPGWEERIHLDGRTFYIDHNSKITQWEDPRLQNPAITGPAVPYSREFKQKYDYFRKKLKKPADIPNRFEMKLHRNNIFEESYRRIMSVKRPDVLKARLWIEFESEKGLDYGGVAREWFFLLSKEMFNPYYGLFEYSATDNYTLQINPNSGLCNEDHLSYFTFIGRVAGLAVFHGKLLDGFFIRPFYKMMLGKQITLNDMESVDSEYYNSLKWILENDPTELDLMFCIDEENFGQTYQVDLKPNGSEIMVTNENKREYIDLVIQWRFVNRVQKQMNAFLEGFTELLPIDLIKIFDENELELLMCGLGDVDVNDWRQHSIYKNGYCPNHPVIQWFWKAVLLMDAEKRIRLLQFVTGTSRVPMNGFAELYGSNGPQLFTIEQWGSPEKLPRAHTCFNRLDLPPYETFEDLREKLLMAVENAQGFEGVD
UniProt Q8N5F7, sequence (Q8N5F7 whole entry, looked up): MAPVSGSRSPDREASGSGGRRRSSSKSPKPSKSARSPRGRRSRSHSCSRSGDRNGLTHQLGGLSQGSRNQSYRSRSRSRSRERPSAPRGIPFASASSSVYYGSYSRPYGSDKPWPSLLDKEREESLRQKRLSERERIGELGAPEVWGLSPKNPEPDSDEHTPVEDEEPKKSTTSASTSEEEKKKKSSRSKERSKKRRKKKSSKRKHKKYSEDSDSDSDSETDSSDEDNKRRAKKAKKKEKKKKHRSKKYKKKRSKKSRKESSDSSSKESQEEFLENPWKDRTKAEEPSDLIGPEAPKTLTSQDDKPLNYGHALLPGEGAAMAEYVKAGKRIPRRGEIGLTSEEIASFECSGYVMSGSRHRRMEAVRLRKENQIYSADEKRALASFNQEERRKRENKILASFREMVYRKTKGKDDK
UniProt P00846, sequence (P00846 whole entry, looked up): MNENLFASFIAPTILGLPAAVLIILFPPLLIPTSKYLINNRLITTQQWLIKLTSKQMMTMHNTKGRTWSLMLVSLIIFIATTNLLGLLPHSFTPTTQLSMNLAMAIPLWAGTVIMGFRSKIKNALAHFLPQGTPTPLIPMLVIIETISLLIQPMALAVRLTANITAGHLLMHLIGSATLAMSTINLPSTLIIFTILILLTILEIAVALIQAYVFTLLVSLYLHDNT
UniProt P46934, sequence (P46934 whole entry, looked up): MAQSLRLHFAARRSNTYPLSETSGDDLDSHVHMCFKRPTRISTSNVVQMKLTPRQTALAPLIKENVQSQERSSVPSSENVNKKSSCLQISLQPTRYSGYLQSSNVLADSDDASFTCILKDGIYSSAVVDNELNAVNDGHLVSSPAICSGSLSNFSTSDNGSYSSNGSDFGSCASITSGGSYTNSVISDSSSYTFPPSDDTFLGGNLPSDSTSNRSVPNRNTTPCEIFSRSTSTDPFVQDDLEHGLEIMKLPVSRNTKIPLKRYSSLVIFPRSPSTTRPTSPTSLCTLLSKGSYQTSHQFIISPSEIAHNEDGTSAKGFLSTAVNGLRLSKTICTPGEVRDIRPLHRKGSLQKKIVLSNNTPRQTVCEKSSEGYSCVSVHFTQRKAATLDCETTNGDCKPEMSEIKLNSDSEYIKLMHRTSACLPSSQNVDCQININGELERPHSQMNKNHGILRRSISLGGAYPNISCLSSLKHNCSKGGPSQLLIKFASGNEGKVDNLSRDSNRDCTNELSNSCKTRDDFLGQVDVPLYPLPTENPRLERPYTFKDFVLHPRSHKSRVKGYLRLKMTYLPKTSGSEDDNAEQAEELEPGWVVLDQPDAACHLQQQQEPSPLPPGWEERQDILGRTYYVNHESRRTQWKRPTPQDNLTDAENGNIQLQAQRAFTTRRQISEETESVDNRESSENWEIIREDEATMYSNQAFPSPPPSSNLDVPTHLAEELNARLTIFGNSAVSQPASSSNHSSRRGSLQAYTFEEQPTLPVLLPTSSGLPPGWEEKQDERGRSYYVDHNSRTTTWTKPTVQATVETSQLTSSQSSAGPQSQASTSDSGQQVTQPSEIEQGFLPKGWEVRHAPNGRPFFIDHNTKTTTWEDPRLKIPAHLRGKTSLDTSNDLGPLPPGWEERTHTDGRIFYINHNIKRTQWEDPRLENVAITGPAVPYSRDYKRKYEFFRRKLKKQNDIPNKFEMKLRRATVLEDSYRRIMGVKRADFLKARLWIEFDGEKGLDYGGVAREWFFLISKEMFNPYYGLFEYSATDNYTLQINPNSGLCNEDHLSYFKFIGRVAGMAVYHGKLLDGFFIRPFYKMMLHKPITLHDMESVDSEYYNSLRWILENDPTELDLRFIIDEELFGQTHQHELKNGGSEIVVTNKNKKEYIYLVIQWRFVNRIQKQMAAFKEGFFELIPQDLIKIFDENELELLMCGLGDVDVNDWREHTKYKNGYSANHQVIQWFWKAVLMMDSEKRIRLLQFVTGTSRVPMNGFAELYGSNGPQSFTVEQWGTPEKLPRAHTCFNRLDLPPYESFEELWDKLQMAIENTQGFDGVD
UniProt Q16795, sequence (Q16795 whole entry, looked up): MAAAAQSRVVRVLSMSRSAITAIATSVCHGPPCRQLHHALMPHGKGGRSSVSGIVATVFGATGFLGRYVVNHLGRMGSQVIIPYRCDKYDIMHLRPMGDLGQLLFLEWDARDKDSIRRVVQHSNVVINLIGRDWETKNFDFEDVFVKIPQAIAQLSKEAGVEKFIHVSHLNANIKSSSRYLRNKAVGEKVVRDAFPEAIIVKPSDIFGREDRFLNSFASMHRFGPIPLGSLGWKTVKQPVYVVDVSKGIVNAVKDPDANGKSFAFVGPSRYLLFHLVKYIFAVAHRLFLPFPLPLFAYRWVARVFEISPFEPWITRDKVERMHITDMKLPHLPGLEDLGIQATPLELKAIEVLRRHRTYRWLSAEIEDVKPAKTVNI
UniProt Q9Y2X3, sequence (Q9Y2X3 whole entry, looked up): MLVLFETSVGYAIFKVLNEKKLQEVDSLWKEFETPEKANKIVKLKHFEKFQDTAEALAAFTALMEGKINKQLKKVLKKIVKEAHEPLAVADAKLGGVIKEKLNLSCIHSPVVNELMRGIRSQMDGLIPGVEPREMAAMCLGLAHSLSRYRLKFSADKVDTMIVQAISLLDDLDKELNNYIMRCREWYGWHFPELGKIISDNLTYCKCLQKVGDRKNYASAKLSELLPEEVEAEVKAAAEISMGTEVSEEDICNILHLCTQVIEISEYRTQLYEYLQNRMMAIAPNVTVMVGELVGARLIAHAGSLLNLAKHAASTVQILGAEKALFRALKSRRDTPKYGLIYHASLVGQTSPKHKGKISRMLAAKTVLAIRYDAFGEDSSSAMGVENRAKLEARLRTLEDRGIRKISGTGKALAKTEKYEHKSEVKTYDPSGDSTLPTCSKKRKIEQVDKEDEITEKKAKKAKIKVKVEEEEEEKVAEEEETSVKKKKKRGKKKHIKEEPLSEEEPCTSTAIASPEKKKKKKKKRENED
UniProt O00483, sequence (O00483 whole entry, looked up): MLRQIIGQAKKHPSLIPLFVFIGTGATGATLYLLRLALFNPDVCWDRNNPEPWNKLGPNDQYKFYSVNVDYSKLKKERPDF
UniProt Q9Y605, sequence (Q9Y605 whole entry, looked up): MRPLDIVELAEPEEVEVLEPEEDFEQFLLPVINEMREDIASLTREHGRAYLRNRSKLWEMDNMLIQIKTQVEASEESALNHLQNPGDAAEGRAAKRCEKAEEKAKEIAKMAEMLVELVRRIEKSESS

log2 fold change, inactive:
NEDD4L (UniProt Q96PU5) 0.046
PAFAH1B3 (UniProt Q15102) 0
NFE2 (UniProt Q16621) -0.055
NGLY1 (UniProt Q96IV0) 0.081
MT-ATP6 (UniProt P00846) 0.029
MON1B (UniProt Q7L1V2) 0.017
NKAP (UniProt Q8N5F7) -0.144
MND1 (UniProt Q9BWT6) 0.047
MRPS16 (UniProt Q9Y3D3) 0.051
NAA38 isoform 2 (UniProt Q9BRA0) 0.13
OTULIN (UniProt Q96BN8) 0.1
MSL1 (UniProt Q68DK7) -0.078
NCBP2AS2 (UniProt Q69YL0) -0.017
NDUFA9 (UniProt Q16795) -0.011
NASP (UniProt P49321) -0.007
NFYC (UniProt Q13952) 0.033
MORC3 (UniProt Q14149) -0.088
OTUD6B (UniProt Q8N6M0) -0.028
NDUFB8 (UniProt O95169) 0.067
NUP205 (UniProt Q92621) -0.041
MNAT1 (UniProt P51948) -0.065
NDUFA4 (UniProt O00483) 0.025
NOP2 isoform 4 (UniProt P46087) 0.147
OTUD4 (UniProt Q01804) 0.105
NEDD4 isoform 4 (UniProt P46934) -0.007
MXRA7 (UniProt P84157) -0.008
NOP58 (UniProt Q9Y2X3) 0.085
NME2P1 (UniProt O60361) -0.571
MRPS18B (UniProt Q9Y676) 0.028
NDUFS7 (UniProt O75251) 0.006
NPM3 (UniProt O75607) 0.008
MRFAP1 (UniProt Q9Y605) 0.005
MON2 isoform 5 (UniProt Q7Z3U7) 0.014
NAPG (UniProt Q99747) 0.037
